Screen size: about 5,500 compounds; about 2,000 (36%) were called active. Inconclusive results (about 18%) are left out. Cut-off read from the data, not from the text of the source: active = normalized growth mostly below about 0.91 (no sharp cut-off); inconclusive = no clear call, values can overlap the other calls; inactive = mostly above about 0.92. This is one part of the list.
Assay: chemical genetic growth profiling, strain panel (AID 1159580);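 note: tested at 20 µM; growth read once vehicle control cultures reached saturation at 30 °C; 1 = growth at the plate median or of vehicle wells; lower values mean less growth of the strain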
Details: S. cerevisiae deletion strains, growth OD
[1] = locus YAL021C, strain ccr4, stronger effect = lower value
[2] = locus YAL026C, strain drs2, stronger effect = lower value
[3] = locus YAL030W, strain snc1, stronger effect = lower value
[4] = locus YBL061C, strain skt5, stronger effect = lower value
[5] = locus YBR009C, strain hhf1, stronger effect = lower value
[6] = locus YBR023C, strain chs3, stronger effect = lower value
[7] = locus YBR171W, strain sec66, stronger effect = lower value
[8] = locus YBR231C, strain swc5, stronger effect = lower value
[9] = locus YBR279W, strain paf1, stronger effect = lower value
[10] = locus YCL011C, strain gbp2, stronger effect = lower value
[11] = locus YCL016C, strain dcc1, stronger effect = lower value
[12] = locus YCL061C, strain MRC1, stronger effect = lower value
[13] = locus YCL069W, strain vba3, stronger effect = lower value
[14] = locus YCR088W, strain abp1, stronger effect = lower value
[15] = locus YDL005C, strain med2, stronger effect = lower value
[16] = locus YDL040C, strain nat1, stronger effect = lower value
[17] = locus YDR001C, strain nth1, stronger effect = lower value
[18] = locus YDR069C, strain doa4, stronger effect = lower value
[19] = locus YDR137W, strain rgp1, stronger effect = lower value
[20] = locus YDR159W, strain sac3, stronger effect = lower value
[21] = locus YDR297W, strain sur2, stronger effect = lower value
[22] = locus YDR334W, strain swr1, stronger effect = lower value
[23] = locus YDR335W, strain msn5, stronger effect = lower value
[24] = locus YDR392W, strain spt3, stronger effect = lower value
[25] = locus YEL003W, strain gim4, stronger effect = lower value
[26] = locus YEL037C, strain rad23, stronger effect = lower value
[27] = locus YEL061C, strain CIN8 (second series), stronger effect = lower value
[28] = locus YER015W, strain faa2, stronger effect = lower value
[29] = locus YER016W, strain bim1, stronger effect = lower value
[30] = locus YER111C, strain swi4, stronger effect = lower value
[31] = locus YER155C, strain BEM2 (second series), stronger effect = lower value
[32] = locus YFR010W, strain ubp6, stronger effect = lower value
[33] = locus YGL167C, strain pmr1, stronger effect = lower value
[34] = locus YGL173C, strain kem1, stronger effect = lower value
[35] = locus YGL227W, strain vid30, stronger effect = lower value
[36] = locus YGL240W, strain doc1, stronger effect = lower value
[37] = locus YGL253W, strain hxk2, stronger effect = lower value
[38] = locus YHR013C, strain ard1, stronger effect = lower value
[39] = locus YHR027C, strain rpn1, stronger effect = lower value
[40] = locus YHR030C, strain SLT2, stronger effect = lower value
[41] = locus YHR079C, strain IRE1, stronger effect = lower value
[42] = locus YHR142W, strain chs7, stronger effect = lower value
[43] = locus YJL092W, strain hpr5, stronger effect = lower value
[44] = locus YJL095W, strain BCK1 (second series), stronger effect = lower value
[45] = locus YJL095W, strain BCK1, stronger effect = lower value
[46] = locus YJL115W, strain asf1, stronger effect = lower value
[47] = locus YJL129C, strain trk1, stronger effect = lower value
[48] = locus YJL154C, strain vps35, stronger effect = lower value
[49] = locus YJL164C, strain tpk1, stronger effect = lower value
[50] = locus YJL166W, strain qcr8, stronger effect = lower value
[51] = locus YJR066W, strain TOR1, stronger effect = lower value
[52] = locus YKL160W, strain elf1, stronger effect = lower value
[53] = locus YKR026C, strain gcn3, stronger effect = lower value
[54] = locus YKR091W, strain srl3, stronger effect = lower value
[55] = locus YLL001W, strain dnm1, stronger effect = lower value
[56] = locus YLL026W, stronger effect = lower value
[57] = locus YLL041C, strain sdh2, stronger effect = lower value
[58] = locus YLR027C, strain aat2, stronger effect = lower value
[59] = locus YLR113W, strain HOG1, stronger effect = lower value
[60] = locus YLR221C, strain rsa3, stronger effect = lower value
[61] = locus YLR258W, strain gsy2, stronger effect = lower value
[62] = locus YLR262C, strain YPT6 (second series), stronger effect = lower value
[63] = locus YLR320W, strain mms22, stronger effect = lower value
[64] = locus YLR342W, strain FKS1, stronger effect = lower value
[65] = locus YLR357W, strain rsc2, stronger effect = lower value
[66] = locus YLR370C, strain arc18, stronger effect = lower value
[67] = locus YLR384C, strain iki3, stronger effect = lower value
[68] = locus YML120C, strain ndi1, stronger effect = lower value
[69] = locus YMR058W, strain fet3, stronger effect = lower value
[70] = locus YMR125W, strain sto1, stronger effect = lower value
[71] = locus YMR129W, stronger effect = lower value
[72] = locus YMR205C, strain PFK2, stronger effect = lower value
[73] = locus YMR231W, strain pep5, stronger effect = lower value
[74] = locus YNL071W, strain lat1, stronger effect = lower value
[75] = locus YNL183C, strain NPR1, stronger effect = lower value
[76] = locus YNL209W, strain ssb2, stronger effect = lower value
[77] = locus YNL248C, strain rpa49, stronger effect = lower value
[78] = locus YNL322C, strain KRE1 (second series), stronger effect = lower value
[79] = locus YNR049C, strain mso1, stronger effect = lower value
[80] = locus YOR001W, strain rrp6, stronger effect = lower value
[81] = locus YOR070C, strain gyp1, stronger effect = lower value
[82] = locus YOR080W, strain dia2, stronger effect = lower value
[83] = locus YOR083W, strain WHI5, stronger effect = lower value
[84] = locus YOR106W, strain vam3, stronger effect = lower value
[85] = locus YOR231W, strain MKK1, stronger effect = lower value
[86] = locus YOR265W, strain rbl2, stronger effect = lower value
[87] = locus YOR270C, strain vph1, stronger effect = lower value
[88] = locus YOR290C, strain snf2, stronger effect = lower value
[89] = locus YPL051W, strain arl3, stronger effect = lower value
[90] = locus YPL078C, strain atp4, stronger effect = lower value
[91] = locus YPL106C, strain sse1, stronger effect = lower value
[92] = locus YPL240C, strain hsp82, stronger effect = lower value
[93] = locus YPL256C, strain CLN2, stronger effect = lower value

Measured: normalized growth

Cc1coc2c1C(=O)C(=O)c1c-2ccc2c1CCCC2(C)C
inactive: [1] 0.912 | [3] 0.936 | [4] 0.968 | [6] 0.951 | [7] 0.916 | [9] 0.944 | [10] 0.913 | [13] 0.95 | [14] 0.955 | [15] 0.945 | [16] 0.948 | [17] 0.949 | [18] 0.925 | locus YDR195W, strain ref2 0.989 | [21] 0.951 | [22] 0.923 | [23] 0.929 | [26] 0.947 | [28] 0.951 | [29] 0.926 | [30] 0.953 | [32] 0.902 | [33] 0.946 | [34] 0.97 | [35] 0.962 | [39] 0.957 | [41] 0.859 | [43] 0.94 | [44] 0.925 | [46] 0.953 | [48] 0.957 | [49] 0.927 | [50] 0.94 | locus YJL187C, strain SWE1, stronger effect = lower value 0.965 | [51] 0.835 | [53] 0.943 | [54] 0.946 | [56] 0.936 | [57] 0.958 | [61] 0.964 | [65] 1.07 | [66] 0.927 | [67] 0.96 | [69] 0.913 | [70] 0.975 | [71] 0.938 | [73] 0.953 | [76] 0.954 | [77] 1.03 | [78] 0.949 | [79] 0.954 | [80] 0.927 | [82] 0.949 | [83] 0.928 | [85] 0.867 | [86] 0.948 | [87] 0.809 | [88] 0.958 | [91] 0.852 | [92] 0.944 | [93] 0.894
active: [2] 0.869 | [5] 0.882 | [8] 0.815 | [11] 0.904 | [12] 0.91 | [19] 0.439 | [20] 0.582 | [24] 0.196 | [25] 0.903 | [27] 0.905 | [31] 0.592 | [36] 0.801 | [37] 0.828 | [38] 0.815 | [40] 0.81 | [42] 0.868 | [45] 0.855 | [47] 0.738 | [52] 0.886 | [55] 0.886 | [58] 0.911 | [59] 0.821 | [60] 0.873 | [62] 0.485 | [63] 0.79 | [64] 0.904 | [68] 0.905 | [72] 0.735 | [74] 0.766 | [75] 0.82 | [81] 0.911 | [84] 0.852 | [89] 0.913 | [90] 0.853

C[C@H]1COC2=C1C(=O)C(=O)c1c2ccc2c1CCCC2(C)C
active: [1] 0.859 | [2] 0.583 | [3] 0.858 | [4] 0.725 | [5] 0.534 | [6] 0.783 | [7] 0.808 | [8] 0.675 | [9] 0.725 | [10] 0.65 | [11] 0.691 | [12] 0.668 | [13] 0.659 | [14] 0.866 | [15] 0.828 | [16] 0.9 | [17] 0.913 | [18] 0.868 | [19] 0.23 | [20] 0.301 | locus YDR195W, strain ref2 0.823 | [21] 0.75 | [22] 0.729 | [23] 0.658 | [24] 0.0851 | [25] 0.77 | [26] 0.883 | [27] 0.527 | [28] 0.845 | [29] 0.666 | [30] 0.478 | [31] 0.334 | [32] 0.871 | [34] 0.801 | [35] 0.546 | [36] 0.649 | [37] 0.545 | [38] 0.604 | [39] 0.872 | [40] 0.139 | [41] 0.25 | [42] 0.379 | [43] 0.871 | [44] 0.408 | [45] 0.31 | [46] 0.886 | [47] 0.22 | [48] 0.913 | [49] 0.69 | [50] 0.349 | [51] 0.701 | [52] 0.462 | [53] 0.853 | [54] 0.893 | [55] 0.819 | [56] 0.843 | [57] 0.901 | [58] 0.662 | [59] 0.208 | [60] 0.662 | [61] 0.723 | [62] 0.2 | [63] 0.613 | [64] 0.626 | [66] 0.806 | [67] 0.904 | [68] 0.371 | [69] 0.619 | [70] 0.476 | [71] 0.824 | [72] 0.531 | [73] 0.714 | [74] 0.18 | [75] 0.666 | [76] 0.817 | [77] 0.735 | [78] 0.801 | [79] 0.903 | [80] 0.608 | [81] 0.752 | [82] 0.912 | [83] 0.712 | [84] 0.581 | [85] 0.213 | [86] 0.895 | [87] 0.543 | [88] 0.775 | [89] 0.549 | [90] 0.453 | [91] 0.537 | [92] 0.761 | [93] 0.19
inactive: [33] 0.936 | [65] 0.934

Cc1cccc2c3c(ccc12)C1=C(C(=O)C3=O)C(C)CO1 (configuration not stated)
active: [40] 0.128 | [41] 0.174 | [45] 0.263 | [51] 0.756 | [59] 0.163 | [75] 0.72 | [85] 0.133 | [93] 0.141

Reference: PubChem BioAssay AID1159580 (chemical genetic matrix, 2015)
